# T1: ESR2 263-500 Hormone_recep (domain begin residue: 263, domain end residue: 500), Q92731
# T1 chain: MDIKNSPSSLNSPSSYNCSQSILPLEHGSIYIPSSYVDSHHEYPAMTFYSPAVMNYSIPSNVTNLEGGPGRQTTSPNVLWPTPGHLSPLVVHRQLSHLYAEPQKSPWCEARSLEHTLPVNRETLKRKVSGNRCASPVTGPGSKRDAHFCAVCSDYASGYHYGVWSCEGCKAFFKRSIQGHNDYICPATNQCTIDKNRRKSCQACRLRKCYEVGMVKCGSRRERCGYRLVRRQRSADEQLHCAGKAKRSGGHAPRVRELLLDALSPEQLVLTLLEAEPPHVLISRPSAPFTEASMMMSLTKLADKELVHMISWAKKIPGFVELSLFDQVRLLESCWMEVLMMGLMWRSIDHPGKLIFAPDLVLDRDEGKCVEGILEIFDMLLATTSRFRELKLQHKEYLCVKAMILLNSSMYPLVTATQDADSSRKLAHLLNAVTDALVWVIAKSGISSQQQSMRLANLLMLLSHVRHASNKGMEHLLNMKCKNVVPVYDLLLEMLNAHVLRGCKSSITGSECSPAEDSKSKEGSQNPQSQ
# T2: FRS3 12-117 IRS (domain begin residue: 12, domain end residue: 117), O43559
# T2 chain: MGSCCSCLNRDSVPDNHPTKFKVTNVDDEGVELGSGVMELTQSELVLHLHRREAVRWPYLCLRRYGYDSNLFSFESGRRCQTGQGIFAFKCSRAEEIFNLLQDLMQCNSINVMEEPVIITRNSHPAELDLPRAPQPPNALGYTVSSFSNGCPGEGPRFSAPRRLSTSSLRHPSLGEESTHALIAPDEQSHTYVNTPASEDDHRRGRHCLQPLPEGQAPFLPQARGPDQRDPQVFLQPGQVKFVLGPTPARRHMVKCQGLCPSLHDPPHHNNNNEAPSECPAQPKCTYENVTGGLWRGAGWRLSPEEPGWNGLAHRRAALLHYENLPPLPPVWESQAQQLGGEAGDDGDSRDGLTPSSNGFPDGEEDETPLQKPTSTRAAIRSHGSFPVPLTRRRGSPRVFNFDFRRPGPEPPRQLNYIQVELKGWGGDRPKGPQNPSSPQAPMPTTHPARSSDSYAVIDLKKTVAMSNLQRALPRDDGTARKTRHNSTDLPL
# T3: GGA1 1-157 VHS (domain begin residue: 1, domain end residue: 157), Q9UJY5
# T3 chain: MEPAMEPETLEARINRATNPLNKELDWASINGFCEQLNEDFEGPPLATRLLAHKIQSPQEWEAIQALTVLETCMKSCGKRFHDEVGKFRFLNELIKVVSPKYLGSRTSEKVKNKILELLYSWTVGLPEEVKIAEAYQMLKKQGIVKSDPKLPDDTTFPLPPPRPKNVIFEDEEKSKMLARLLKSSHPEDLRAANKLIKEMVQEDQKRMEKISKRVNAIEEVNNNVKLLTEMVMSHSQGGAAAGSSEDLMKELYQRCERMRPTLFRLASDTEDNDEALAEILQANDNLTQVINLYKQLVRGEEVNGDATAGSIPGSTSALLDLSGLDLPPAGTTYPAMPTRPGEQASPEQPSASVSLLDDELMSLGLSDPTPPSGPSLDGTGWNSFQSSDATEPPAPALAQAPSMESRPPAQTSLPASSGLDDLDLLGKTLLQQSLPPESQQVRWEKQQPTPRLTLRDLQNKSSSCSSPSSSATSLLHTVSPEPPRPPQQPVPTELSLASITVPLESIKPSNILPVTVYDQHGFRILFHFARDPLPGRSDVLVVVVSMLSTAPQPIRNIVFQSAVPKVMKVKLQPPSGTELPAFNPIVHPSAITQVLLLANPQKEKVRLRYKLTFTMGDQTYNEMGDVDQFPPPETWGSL
# T4: FKBP3 109-224 FKBP_C (domain begin residue: 109, domain end residue: 224), Q00688
# T4 chain: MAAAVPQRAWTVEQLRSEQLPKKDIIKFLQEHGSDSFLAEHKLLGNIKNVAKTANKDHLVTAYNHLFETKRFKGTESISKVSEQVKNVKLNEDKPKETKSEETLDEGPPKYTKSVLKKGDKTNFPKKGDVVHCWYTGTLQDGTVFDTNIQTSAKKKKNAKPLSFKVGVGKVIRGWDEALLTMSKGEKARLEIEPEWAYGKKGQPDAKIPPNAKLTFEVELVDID
# T5: ESRRA 179-423 Hormone_recep (domain begin residue: 179, domain end residue: 423), P11474
# T5 chain: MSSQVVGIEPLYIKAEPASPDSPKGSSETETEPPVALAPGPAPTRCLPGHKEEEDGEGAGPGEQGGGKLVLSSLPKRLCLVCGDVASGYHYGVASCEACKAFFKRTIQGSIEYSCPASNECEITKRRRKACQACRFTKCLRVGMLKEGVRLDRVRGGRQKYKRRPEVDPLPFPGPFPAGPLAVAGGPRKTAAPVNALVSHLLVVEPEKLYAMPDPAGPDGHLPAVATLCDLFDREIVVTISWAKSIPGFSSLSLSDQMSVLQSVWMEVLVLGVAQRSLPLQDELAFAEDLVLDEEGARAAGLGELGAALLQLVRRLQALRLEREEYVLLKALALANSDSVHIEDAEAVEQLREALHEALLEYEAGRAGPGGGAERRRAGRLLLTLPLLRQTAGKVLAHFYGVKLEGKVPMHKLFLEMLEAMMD
# T6: ESRRG 219-458 Hormone_recep (domain begin residue: 219, domain end residue: 458), P62508
# T6 chain: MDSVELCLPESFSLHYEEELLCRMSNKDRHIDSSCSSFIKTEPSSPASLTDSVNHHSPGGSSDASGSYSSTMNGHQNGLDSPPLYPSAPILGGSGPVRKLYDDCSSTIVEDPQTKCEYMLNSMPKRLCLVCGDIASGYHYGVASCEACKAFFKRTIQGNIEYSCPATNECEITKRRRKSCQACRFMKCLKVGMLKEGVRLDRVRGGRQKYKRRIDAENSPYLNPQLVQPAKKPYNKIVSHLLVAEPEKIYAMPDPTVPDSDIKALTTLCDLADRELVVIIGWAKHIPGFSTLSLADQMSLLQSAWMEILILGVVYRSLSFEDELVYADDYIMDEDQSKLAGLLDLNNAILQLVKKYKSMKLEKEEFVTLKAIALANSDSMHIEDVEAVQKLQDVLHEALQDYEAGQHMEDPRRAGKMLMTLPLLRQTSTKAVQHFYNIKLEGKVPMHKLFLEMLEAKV
# What was measured:
# Assay in all cases: phage ELISA signal ratio (GST-PRM binding over GST background); higher = stronger binding of peptide-phage to the PRM
# [1] = target: T1, ESR2 263-500 Hormone_recep (domain …
# In short: (§1)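 Five rounds of selection were carried out against human peptide recognition domains fused to the C-terminus of glutathione S-transferase (GST) and expressed in 96-well plates. The M13 phage library presented randomized hexadecapeptides, cysteine-free and glycine-flanked, on the gene-8 major coat protein. For each value, the phage ELISA signal on the GST-domain fusion was divided by the signal on GST alone.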
# [2] = target: T2, FRS3 12-117 IRS (domain begin residue: …
# In short: as §1
# [3] = target: T3, GGA1 1-157 VHS (domain begin residue: …
# In short: as §1
# [4] = target: EIF4E 2-217 IF4E (domain begin residue: 2, domain end residue: 217), P06730
# In short: as §1
# [5] = target: T4, FKBP3 109-224 FKBP_C (domain begin …
# In short: as §1
# [6] = target: T5, ESRRA 179-423 Hormone_recep (domain …
# In short: as §1
# [7] = target: GGA3 1-153 VHS (domain begin residue: 1, domain end residue: 153)
# In short: as §1
# [8] = target: T6, ESRRG 219-458 Hormone_recep (domain …
# In short: as §1
# [9] = target: PCMT1 1-227 PCMT (domain begin residue: 1, domain end residue: 227), P22061
# In short: as §1
# [10] = target: EIF2S1 9-93 S1 (domain begin residue: 9, domain end residue: 93), P05198
# In short: as §1
# [11] = target: PABPC1 96-174 RRM_1 (domain begin residue: 96, domain end residue: 174)
# In short: as §1
# Sequence of EIF4E 2-217 IF4E (domain begin residue: 2, domain end residue: 217), P06730 (P06730 whole entry): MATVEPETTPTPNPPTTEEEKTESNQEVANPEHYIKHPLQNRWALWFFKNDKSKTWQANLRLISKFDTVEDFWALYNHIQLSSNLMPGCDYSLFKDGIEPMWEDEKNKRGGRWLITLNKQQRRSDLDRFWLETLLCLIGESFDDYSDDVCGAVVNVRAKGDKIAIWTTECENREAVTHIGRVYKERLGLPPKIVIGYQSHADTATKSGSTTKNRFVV
# Sequence of EIF2S1 9-93 S1 (domain begin residue: 9, domain end residue: 93), P05198 (P05198 whole entry): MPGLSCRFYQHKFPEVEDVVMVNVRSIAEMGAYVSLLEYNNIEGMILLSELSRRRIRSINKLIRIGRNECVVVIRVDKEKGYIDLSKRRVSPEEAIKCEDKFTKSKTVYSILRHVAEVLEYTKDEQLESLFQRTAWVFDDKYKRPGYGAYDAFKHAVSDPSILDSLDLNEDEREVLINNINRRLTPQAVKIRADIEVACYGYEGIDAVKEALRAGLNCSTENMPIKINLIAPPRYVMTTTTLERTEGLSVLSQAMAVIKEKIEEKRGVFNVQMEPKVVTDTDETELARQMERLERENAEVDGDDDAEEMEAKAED
# Sequence of PCMT1 1-227 PCMT (domain begin residue: 1, domain end residue: 227), P22061 (P22061 whole entry): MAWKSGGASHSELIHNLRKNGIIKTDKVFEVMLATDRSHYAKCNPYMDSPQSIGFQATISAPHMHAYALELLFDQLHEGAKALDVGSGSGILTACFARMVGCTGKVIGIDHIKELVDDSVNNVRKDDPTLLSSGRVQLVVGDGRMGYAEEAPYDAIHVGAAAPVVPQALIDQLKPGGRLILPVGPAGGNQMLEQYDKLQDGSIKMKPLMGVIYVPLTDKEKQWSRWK
binder,measurement,setting,value
GVDVWLWDKQWNMWMP,phage ELISA signal ratio,[1],25.9
PQGTWFTIIQEPSQHD,phage ELISA signal ratio,[2],5.78
QTMTWEARDPSKMLEL,phage ELISA signal ratio,[3],12.5
PWSWFTYREQLETENV,phage ELISA signal ratio,[4],20.1
QQGIGVFQDWFNHGLI,phage ELISA signal ratio,[5],9.64
VQWQDQYPTFYAEMSK,phage ELISA signal ratio,[6],8.22
EEWKPHPEEGMGVFLV,phage ELISA signal ratio,[5],13
WDIDMWDLQEWMMIQS,phage ELISA signal ratio,[3],13.9
WHGQEADDVQMLWHWS,phage ELISA signal ratio,[7],5.39
VNNQWDNDVPMLSMFA,phage ELISA signal ratio,[3],16.4
QAWDWGIYIDDWAQPL,phage ELISA signal ratio,[7],10.6
VHRDYQLGHEWLVFIN,phage ELISA signal ratio,[8],13.1
same,phage ELISA signal ratio,[9],13.1
TNPPAEHMSRLHWELT,phage ELISA signal ratio,[8],18.2
same,phage ELISA signal ratio,[9],18.2
HDFYIPYMYQDVTMIM,phage ELISA signal ratio,[3],6.03
DEILLHLPWAAMHWEG,phage ELISA signal ratio,[3],22.3
EYTNWYWLGYLPETVM,phage ELISA signal ratio,[10],14.6
MDWTILDFPYQNWPRS,phage ELISA signal ratio,[7],13.9
KGVFLPEIEWKQGYDQ,phage ELISA signal ratio,[5],11.9
EYLQIPVHHVDGIWSV,phage ELISA signal ratio,[7],10.8
QYVEEGSWYMLHMYLT,phage ELISA signal ratio,[8],17.4
WGHYEEDQMFVFMDHE,phage ELISA signal ratio,[3],19.8
SDVPPWWYHEPITGPM,phage ELISA signal ratio,[7],17.8
EVWWQGPEEDWMQTYL,phage ELISA signal ratio,[7],11.9
HSQWWVGPEQPWGQVQ,phage ELISA signal ratio,[7],12.2
VGQGVFLDWKPGRDVN,phage ELISA signal ratio,[5],17.5
same,phage ELISA signal ratio,[2],10.6
SVWWFGQTPYVLWEAS,phage ELISA signal ratio,[4],7.15
WTWDSEMGIWTLANDI,phage ELISA signal ratio,[10],20.4
same,phage ELISA signal ratio,[11],20.4
SQQWSTHYPTFFELML,phage ELISA signal ratio,[6],3.25

# — the supplement of paper PMC7724964
